Experiment in all cases: log2 ratio of Biotin-Ahx-Ub-VS probe labelling (fragment/DMSO); higher = less target engagement (more negative = stronger competition), active = hit call of the paper (q ≤ 0.05, log2 ratio ≤ -1)
Details in all cases: compound concentration: 200 uM; treatment time: 3 h

One assay deals with T1, ALG13 (UniProt Q9NP73).
T1 sequence (whole entry): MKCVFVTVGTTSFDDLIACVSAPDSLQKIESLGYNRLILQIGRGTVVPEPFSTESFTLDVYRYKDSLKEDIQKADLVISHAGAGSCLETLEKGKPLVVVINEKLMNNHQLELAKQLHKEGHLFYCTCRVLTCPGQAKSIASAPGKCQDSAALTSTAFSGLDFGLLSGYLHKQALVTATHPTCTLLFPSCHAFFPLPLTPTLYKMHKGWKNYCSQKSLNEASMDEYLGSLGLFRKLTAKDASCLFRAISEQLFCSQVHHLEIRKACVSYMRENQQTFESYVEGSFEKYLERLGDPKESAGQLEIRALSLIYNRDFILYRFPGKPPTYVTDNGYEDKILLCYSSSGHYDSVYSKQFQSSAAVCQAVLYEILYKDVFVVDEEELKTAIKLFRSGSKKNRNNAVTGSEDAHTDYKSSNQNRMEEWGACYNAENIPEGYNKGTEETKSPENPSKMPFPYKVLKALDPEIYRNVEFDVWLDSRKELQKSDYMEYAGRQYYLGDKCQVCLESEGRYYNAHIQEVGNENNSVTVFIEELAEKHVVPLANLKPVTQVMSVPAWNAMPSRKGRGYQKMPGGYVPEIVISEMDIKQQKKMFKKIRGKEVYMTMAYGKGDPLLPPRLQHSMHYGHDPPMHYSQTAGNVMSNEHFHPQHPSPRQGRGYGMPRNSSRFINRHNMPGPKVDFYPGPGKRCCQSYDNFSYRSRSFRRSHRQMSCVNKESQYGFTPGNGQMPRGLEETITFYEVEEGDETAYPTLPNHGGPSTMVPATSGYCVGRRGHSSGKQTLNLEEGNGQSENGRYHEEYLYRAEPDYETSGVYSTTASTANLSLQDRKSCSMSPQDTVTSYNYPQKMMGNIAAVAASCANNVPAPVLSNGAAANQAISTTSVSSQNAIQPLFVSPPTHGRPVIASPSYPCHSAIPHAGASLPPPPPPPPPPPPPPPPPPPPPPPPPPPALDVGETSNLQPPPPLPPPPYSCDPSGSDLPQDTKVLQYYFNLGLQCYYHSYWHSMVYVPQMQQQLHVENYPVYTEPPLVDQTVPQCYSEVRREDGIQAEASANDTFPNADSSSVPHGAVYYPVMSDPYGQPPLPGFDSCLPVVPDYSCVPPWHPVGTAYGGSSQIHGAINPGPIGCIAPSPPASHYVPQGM
The essentials: (§1)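 Average log2 ratios of fragment over vehicle were obtained by unpaired t-test from global-median-normalised Spectronaut label-free quantities. Proteins with ≥2 unique peptides were included. HEK293T lysate (495 µg per sample) was treated in triplicate with fragment at 200 µM or vehicle for 3 h, then with Biotin-Ahx-Ub-VS at 0.5 µM final for 1 h, and labelled DUBs were NeutrAvidin-enriched and run by diaPASEF LC-MS/MS.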

For the next assay, the target named is ATXN3 (UniProt P54252). In short, it runs like this:
as §1

The next assay concerns the target T2, BAP1 (UniProt Q92560).
T2 sequence (whole entry): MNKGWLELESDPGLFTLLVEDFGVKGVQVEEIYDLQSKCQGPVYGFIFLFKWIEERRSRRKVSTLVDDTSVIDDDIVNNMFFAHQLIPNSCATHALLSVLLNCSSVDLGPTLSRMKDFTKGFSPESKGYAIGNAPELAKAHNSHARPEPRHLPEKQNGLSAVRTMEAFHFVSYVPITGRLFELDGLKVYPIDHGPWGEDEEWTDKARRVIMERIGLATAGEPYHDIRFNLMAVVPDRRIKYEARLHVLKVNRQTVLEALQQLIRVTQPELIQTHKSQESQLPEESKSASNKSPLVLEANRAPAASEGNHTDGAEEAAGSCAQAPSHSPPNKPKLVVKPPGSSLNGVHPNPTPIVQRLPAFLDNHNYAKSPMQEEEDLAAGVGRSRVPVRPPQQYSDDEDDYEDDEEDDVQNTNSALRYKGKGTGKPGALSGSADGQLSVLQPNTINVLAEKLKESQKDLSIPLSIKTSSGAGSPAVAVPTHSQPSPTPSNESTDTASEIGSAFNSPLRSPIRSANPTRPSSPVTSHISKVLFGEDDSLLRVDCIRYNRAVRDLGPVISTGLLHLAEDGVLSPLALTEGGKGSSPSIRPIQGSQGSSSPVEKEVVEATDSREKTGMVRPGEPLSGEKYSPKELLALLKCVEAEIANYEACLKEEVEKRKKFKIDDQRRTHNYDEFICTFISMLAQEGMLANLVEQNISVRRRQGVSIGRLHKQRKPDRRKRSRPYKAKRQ
The essentials:
as §1

The next assay deals with EIF3F (UniProt O00303). The essentials:
as §1

The next assay addresses EIF3H (UniProt O15372). In short, it runs like this:
as §1

The target of a further assay is T3, FAM105A (UniProt Q9NUU6).
T3 sequence (whole entry): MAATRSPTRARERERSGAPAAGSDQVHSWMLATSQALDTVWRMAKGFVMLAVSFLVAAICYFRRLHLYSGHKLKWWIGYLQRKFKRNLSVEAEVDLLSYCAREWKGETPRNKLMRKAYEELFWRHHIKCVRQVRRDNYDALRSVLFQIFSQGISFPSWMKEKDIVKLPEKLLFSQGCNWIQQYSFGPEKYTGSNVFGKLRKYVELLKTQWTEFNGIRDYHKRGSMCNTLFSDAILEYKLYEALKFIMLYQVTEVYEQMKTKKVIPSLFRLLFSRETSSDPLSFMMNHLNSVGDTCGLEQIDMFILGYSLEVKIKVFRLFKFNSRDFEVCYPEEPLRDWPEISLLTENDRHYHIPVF
The essentials:
as §1

For another assay, the target named is OTUB1 (UniProt Q96FW1). In short, it runs like this: as §1
The target of a further assay is T4, OTUD4 (UniProt Q01804).
T4 sequence (whole entry): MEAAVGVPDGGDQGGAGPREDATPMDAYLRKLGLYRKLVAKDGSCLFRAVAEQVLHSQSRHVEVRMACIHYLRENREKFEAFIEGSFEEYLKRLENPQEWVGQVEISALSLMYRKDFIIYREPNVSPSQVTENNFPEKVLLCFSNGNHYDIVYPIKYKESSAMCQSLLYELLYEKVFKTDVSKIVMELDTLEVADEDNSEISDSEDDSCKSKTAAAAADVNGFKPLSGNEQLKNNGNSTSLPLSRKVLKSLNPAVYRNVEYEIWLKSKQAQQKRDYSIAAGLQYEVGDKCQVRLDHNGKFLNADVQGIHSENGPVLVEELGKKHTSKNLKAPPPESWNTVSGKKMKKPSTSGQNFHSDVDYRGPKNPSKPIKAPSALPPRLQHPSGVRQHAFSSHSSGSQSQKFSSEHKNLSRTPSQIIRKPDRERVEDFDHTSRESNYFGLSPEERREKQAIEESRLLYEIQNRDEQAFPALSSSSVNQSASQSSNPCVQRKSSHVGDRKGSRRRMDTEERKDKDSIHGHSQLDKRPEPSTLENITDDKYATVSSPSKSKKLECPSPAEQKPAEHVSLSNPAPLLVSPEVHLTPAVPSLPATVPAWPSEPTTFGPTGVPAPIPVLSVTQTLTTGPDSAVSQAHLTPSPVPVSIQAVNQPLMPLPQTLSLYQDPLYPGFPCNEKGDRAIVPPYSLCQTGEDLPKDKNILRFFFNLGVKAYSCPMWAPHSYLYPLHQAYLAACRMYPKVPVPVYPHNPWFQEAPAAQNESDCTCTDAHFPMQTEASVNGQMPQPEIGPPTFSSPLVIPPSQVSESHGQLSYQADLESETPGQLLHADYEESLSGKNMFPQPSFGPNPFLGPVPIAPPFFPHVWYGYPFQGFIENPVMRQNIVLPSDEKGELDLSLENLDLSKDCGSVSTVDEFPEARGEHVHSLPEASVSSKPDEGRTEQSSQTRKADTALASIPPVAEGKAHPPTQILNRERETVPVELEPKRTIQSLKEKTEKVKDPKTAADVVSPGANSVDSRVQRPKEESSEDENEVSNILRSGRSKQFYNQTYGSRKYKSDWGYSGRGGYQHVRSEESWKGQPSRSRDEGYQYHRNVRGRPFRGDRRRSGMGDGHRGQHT
The essentials: as §1

Another assay has as its target T5, OTUD5 (UniProt Q96G74).
T5 sequence (whole entry): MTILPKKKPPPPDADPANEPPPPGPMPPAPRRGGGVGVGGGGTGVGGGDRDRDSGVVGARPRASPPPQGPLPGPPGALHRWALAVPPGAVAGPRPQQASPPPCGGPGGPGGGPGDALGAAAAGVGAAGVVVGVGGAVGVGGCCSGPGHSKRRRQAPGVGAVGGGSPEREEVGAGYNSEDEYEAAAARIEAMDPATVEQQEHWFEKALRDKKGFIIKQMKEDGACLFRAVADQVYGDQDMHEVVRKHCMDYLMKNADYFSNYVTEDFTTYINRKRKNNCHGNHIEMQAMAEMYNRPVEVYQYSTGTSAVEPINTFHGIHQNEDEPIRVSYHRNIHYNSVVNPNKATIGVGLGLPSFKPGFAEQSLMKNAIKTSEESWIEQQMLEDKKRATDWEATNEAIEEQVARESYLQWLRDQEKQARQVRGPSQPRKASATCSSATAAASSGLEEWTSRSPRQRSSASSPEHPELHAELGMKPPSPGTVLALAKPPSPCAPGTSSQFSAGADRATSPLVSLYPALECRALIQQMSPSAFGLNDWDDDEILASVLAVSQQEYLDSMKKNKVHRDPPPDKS
The essentials:
as §1

Unmarked numbers belong to inactive results.

ATXN3, sequence (P54252 whole entry): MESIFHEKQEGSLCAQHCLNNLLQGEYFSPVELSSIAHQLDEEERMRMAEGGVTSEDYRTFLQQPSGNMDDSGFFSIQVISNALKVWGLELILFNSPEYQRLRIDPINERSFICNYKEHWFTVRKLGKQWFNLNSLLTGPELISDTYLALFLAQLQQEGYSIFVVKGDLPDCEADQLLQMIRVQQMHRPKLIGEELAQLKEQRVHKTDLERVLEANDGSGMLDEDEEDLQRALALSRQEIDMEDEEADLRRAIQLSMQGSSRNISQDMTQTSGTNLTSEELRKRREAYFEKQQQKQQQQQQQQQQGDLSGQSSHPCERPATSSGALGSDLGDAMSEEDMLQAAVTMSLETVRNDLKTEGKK
OTUB1, sequence (Q96FW1 whole entry): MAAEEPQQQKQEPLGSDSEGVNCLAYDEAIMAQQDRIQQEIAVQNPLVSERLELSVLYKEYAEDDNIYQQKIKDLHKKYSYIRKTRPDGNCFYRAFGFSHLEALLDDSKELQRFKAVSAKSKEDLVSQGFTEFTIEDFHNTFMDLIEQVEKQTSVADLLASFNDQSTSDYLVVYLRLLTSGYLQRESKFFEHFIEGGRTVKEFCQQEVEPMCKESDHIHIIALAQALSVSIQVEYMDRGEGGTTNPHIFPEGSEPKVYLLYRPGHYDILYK
EIF3F, sequence (O00303 whole entry): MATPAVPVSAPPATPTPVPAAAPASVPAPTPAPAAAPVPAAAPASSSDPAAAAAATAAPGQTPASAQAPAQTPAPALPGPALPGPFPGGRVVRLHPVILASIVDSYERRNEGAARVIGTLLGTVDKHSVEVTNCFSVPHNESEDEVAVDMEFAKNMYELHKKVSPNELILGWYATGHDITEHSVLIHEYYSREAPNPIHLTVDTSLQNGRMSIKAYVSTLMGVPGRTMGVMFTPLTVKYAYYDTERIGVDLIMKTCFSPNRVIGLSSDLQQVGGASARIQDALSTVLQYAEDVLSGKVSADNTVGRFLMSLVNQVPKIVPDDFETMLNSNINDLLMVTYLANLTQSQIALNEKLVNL
EIF3H, sequence (O15372 whole entry): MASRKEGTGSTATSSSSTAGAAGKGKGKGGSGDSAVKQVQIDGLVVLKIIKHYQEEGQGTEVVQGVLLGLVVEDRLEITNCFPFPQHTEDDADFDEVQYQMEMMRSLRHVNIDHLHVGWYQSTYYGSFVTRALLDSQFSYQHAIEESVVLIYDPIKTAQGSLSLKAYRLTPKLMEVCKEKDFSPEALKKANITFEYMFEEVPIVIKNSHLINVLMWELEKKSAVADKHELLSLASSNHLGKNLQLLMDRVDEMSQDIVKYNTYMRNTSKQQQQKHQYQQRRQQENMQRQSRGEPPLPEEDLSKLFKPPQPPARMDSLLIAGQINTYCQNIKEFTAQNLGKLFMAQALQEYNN

For `Cc1ccccc1OCC(=O)N1CCN(C(=O)CCl)CC1`, the “log2 ratio of Biotin-Ahx-Ub-VS probe labelling” value (shortened to “log2 ratio”) is -0.255 with ALG13; -0.894 with ATXN3; -0.74 in the assay with BAP1; -0.317 with EIF3F; 0.19 in the assay with EIF3H; 0.252 with FAM105A. Moreover, the “log2 ratio” value with OTUB1 was -0.249; with OTUD4, 0.0744; with OTUD5 it was -0.161.
As to `Cn1cc(CN(Cc2ccc(Cl)cc2)C(=O)CCl)cn1`, the “log2 ratio” value was -0.382 in the assay with ALG13; -0.833 with ATXN3; -0.944 with BAP1; -0.0957 with EIF3F; 0.132 in the assay with EIF3H; -0.189 with FAM105A. Besides, the results for the “log2 ratio” value with OTUB1, in the assay with OTUD4 and in the assay with OTUD5 were -0.095, 0.0527 and -0.592, respectively.
On to `O=C(CCl)Nc1ccc(N2CCCC2=O)cc1`, for which the “log2 ratio” value is 0.0794 in the assay with ALG13; 0.0787 with ATXN3; -3.73 (active) with BAP1; -0.125 with EIF3F; 0.315 with EIF3H; 0.0919 with FAM105A. Also, the “log2 ratio” value in the assay with OTUB1 is -0.351; in the assay with OTUD4, 0.0281; with OTUD5, -0.504.

For the origin of these results see the supplement of paper PMC11732987, “Enantioselective OTUD7B fragment discovery through chemoproteomics screening and high-throughput optimisation” (Communications Chemistry, 2025).
